CYP2C19 activ: human CYP2C19 activators, primary screen, biochemical, luminescence. Cytochrome P450 2C19 (Homo sapiens), P33261. recombinant CYP2C19, luciferin-H EGE luminescence; active compounds read high; 0 = fully inhibited enzyme, 1 = untreated enzyme. activation factor at 5 µM. 96,000 tested, under 10 active. AID 1025, 2008;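 active = activation factor of at least 2 at 5 µM in the primary screen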;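 note: 0 = wells with 2.5 mM tranylcypromine and 1 = vehicle-only wells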
CYP2C19 inhib: blockers of cytochrome P450 2C19 activity – biochemical, luminescence, ADME assay, primary screen; P33261; CYP2C19 Supersomes, luciferin-H EGE luminescence, 30 min; inhibition, % at 5 µM; 21% of 96,000 active; AID 778, 2007;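 active = CYP2C19 inhibition above a set limit at 5 µM in the primary screen, cut at about 50% in these data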;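 note: plate controls were negative control wells for no effect and 2.5 mM tranylcypromine positive control for full effect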
Measles CPE: compounds protecting cells from measles virus cytopathic effect, primary screen, measles RdRp inhibitor project, single point, MLSMR library, absorbance; Measles virus-infected cells, CPE protection; protection (pct of control), % at 4 µM; 1.5% of 140,000 active; AID 841, 2007; in the data active = protection mostly above about 24%, no sharp cut-off; inactive = mostly below about 26%
CYP2C9 inh: blockers of cytochrome P450 2C9 activity – biochemical, luminescence, ADME assay, primary screen; P11712; CYP2C9 Supersomes, luciferin-H conversion; inhibition, % at 5 µM; 20% of 96,000 active; AID 777, 2007;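 active = blocking of liver enzyme CYP2C9 beyond about 50% at 5 µM, limit read from the data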
Target sequence (P11712 whole entry, looked up): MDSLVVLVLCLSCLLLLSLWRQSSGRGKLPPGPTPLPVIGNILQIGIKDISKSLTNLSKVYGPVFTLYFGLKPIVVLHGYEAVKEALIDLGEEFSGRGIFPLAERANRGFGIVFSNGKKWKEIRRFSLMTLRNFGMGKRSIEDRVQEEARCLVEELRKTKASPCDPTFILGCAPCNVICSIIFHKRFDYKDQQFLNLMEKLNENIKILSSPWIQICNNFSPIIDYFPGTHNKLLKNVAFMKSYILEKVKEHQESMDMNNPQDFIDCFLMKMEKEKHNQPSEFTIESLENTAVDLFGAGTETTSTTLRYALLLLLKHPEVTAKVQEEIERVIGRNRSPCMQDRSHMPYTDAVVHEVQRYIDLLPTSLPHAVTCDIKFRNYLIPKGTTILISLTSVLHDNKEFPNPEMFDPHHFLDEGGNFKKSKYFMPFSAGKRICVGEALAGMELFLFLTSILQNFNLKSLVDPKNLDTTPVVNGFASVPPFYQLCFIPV
CYP2C9 act: human CYP2C9 activators, primary screen, biochemical, luminescence; 1.4% of 96,000 active; AID 1024, 2008; recombinant CYP2C9, luciferin-H conversion; active compounds read high; factor 1 = untreated enzyme, 0 = blocked; activation factor at 5 µM;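 active = activation factor of 2 or more for CYP2C9 at a 5 µM dose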;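 note: 0 = sulfaphenazole-blocked wells and 1 = vehicle-only wells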
Numbers without * were called inactive; nt = no result shown. Compounds with a hit are over-represented: about 22% of the library has one in this group of screens.

SMILES	CYP2C19 activ	CYP2C19 inhib	Measles CPE	CYP2C9 inh	CYP2C9 act
CCN(Cc1ccccc1)S(=O)(=O)c1nc2nc(C)c(C)c(C)n2n1	0.7	34	3	-30	1.3
O=C(Nc1ccc(S(=O)(=O)N2CCN(c3ccccc3)CC2)cc1)c1cccs1	1	1	3	2	1
O=c1c2ccccc2nc(SCc2cc(F)cc3c2OCOC3)n1Cc1ccco1	0.7	30	3	40	0.6
Cc1ccc(CNC(=O)c2ccc(NS(=O)(=O)c3c(C)noc3C)cc2)cc1	1	4	5	70*	0.3
CC(C)OP(C)(=O)CN1CCN(CP(C)(=O)OC(C)C)CC1 (centres undefined)	1	-1	7	8	0.9
CCCCOc1ccc(CN(C)c2ncnc(N)n2)cc1	nt	nt	5	nt	nt
CCOc1ccc(S(=O)(=O)Nc2cc(C)ccn2)c2ccccc12	1	-4	47*	-9	1.1
N#CCCNCC1(c2ccccc2)CCCC1	0.8	16	10	0	1
Cc1ccc(S(=O)(=O)NNc2nc3ccccc3nc2C(F)(F)F)cc1	0.3	67*	14	50*	0.5
COc1ccc(C(C(=O)NC2CCCCC2)N(Cc2cccs2)C(=O)Cc2c[nH]c3ccccc23)cc1OC (centres undefined)	1	-5	12	85*	0.1
O=C(C1CCCN1S(=O)(=O)c1cccc2cccnc12)N1CCc2ccccc2C1 (centres undefined)	0.8	20	17	15	0.8
COc1ccc(OC)c(-c2cnc(OC(C)(C)C)nc2OC(C)(C)C)c1	nt	nt	3	nt	nt
Cc1ccc(-n2nnnc2SCC(=O)NNC(=O)c2ccco2)cc1C	1	-2	20	-95	2*
Cc1nn(Cc2ccc([N+](=O)[O-])cc2)c(=O)n1-c1ccc(F)cc1	0.5	46	4	86*	0.1
Cc1ccc(NS(=O)(=O)c2cc(C(=O)O)ccc2Cl)c(C)c1	nt	nt	2	nt	nt
O=C(CC(Nc1ccccc1Cl)C(=O)OCC(=O)c1cccs1)c1ccccc1 (centres undefined)	0.3	65*	6	62*	0.4
CC(NC(=O)CSc1nc2sc3c(c2c(=O)n1-c1ccccc1)CCCC3)c1ccccc1 (centres undefined)	nt	nt	3	nt	nt
CCN(CC)S(=O)(=O)c1cc(-c2nnc(-c3ccc(Br)cc3)o2)ccc1Cl	0.7	34	5	60*	0.4
O=C(O)c1ccc(S(=O)(=O)Nc2ccc(F)c(Cl)c2)cc1	1	3	37	8	0.9
COC(=O)C1=C(C(=O)c2ccccc2)C(c2ccc(O)c(OC)c2)n2nnnc2N1 (centres undefined)	1	2	21	27	0.7
CCOC(=O)c1ccccc1NC(=O)CN(c1ccccc1OC)S(C)(=O)=O	0.5	49	16	50	0.5
O=C(/C=C/c1ccccc1)N/C(=C/c1ccccc1)C(=O)Nc1ccc(C(=O)O)cc1	nt	nt	8	nt	nt
O=S(=O)(Nc1ccc2c(c1)OCCO2)c1cccs1	0.7	28	9	23	0.8
Cc1cc(C)cc(CC2CC(=O)N(c3cc(C)on3)C2=O)c1 (centres undefined)	nt	nt	15	nt	nt
NC(=O)N1OCC2COc3ccc4ccccc4c3C21 (centres undefined)	1	5	6	-108	2.1*
SMILES	CYP2C19 activ	CYP2C19 inhib	Measles CPE	CYP2C9 inh	CYP2C9 act
Cc1ccc(-c2csc(N(CCc3ccccc3)C(=O)COc3ccccc3)n2)cc1	0.4	62*	21	98*	0
CN(C)c1ccc(C2NCC(CCl)O2)cc1 (centres undefined)	0.8	17	18	-8	1.1
CCc1nnc(N/N=C/c2c(Cl)cccc2Cl)n1N	0.4	63*	8	-11	1.1
COc1cc(NC(=O)C2CCC(CNc3c(N4CCCCC4)c(=O)c3=O)CC2)cc(OC)c1 (centres undefined)	0.4	58*	5	62*	0.4
COc1ccc(OC)c2[nH]c(=O)c(CCNC(=O)C3CCCCC3)cc12	0.7	31	14	-144	2.4*
O=C(Nc1nnc(COc2ccc(Cl)cc2)s1)c1cccs1	0.8	22	3	55*	0.5
O=C(CN1CCN(C(=O)c2c(F)cccc2F)CC1)Nc1ccccc1F	0.8	25	-1	8	0.9
Cc1ccc(-n2nc3c(c2NC(=O)c2ccc(Br)o2)CSC3)c(C)c1	0.8	19	12	67*	0.3
Cc1ccc(N2C(=O)/C(=C\c3ccc(C(C)C)cc3)N=C2SC2CCOC2=O)cc1 (centres undefined)	nt	nt	28	nt	nt
Cn1cc(S(=O)(=O)CC(=O)N2CCCc3ccccc32)c2ccccc21	0.2	84*	9	-88	1.9

Source: PubChem BioAssay
